A selection: hits, their analogues and other compounds. The true share with any hit is near 1.4%.
PKM2 activator: qHTS Assay for Activators of Human Muscle isoform 2 Pyruvate Kinase; Potency, µM (doses to about 57.5 µM), most hits filed as activators; hit rate 0.34% among 260,000; purified PKM2, Kinase-Glo ATP luminescence, activation; response scale: 0% is enzyme alone, no compound; Pyruvate kinase PKM (Homo sapiens), P14618; AID 1631, 2009; note: nearly all actives have a fitted effect of over 55% in size
Target sequence (P14618 whole entry, looked up, canonical isoform): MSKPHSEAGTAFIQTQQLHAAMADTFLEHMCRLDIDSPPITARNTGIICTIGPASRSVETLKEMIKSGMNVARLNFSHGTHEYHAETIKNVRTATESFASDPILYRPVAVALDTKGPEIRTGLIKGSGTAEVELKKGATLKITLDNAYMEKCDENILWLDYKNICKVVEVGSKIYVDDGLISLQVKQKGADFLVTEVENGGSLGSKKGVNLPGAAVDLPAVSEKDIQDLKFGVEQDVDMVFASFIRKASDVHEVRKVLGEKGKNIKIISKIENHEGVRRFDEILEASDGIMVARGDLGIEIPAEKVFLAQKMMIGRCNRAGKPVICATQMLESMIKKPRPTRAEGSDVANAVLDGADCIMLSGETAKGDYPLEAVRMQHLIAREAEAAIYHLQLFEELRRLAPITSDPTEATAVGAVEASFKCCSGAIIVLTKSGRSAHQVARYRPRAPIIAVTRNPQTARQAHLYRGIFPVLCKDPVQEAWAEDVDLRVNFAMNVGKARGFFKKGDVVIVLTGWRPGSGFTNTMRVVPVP
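ATP formation by purified human PK-M2, quantified via coupled luciferase luminescence after 1 h at room temperature with 0.1 mM ADP and 0.5 mM PEP final.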
IDH1 R132H inh: qHTS for Inhibitors of mutant isocitrate dehydrogenase 1 (IDH1): qHTS; IDH1-R132H enzyme, NADPH consumption, diaphorase/resazurin fluorescence; Potency, µM (highest dose often 76.6 µM), actives largely listed as inhibitors; hit rate 0.093% among 390,000; AID 602179, 2012; note: nearly all actives have a fitted effect of over 65% in size
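IDH1-R132H (0.5 ug/mL) preincubated 30 min with compound, then NADPH (0.016 mM) and alpha-KG (2 mM) added; 80 min at RT, pH 7.5. Remaining NADPH coupled via diaphorase/resazurin to fluorescence (540/590 nm); concentration-response curves normalized to no-enzyme control.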
TrxR1 substrate: qHTS Assay for Substrates of Mammalian Selenoprotein Thioredoxin Reductase 1 (TrxR1): qHTS; hit rate 0.01% among 390,000; AID 588456, 2011; purified TrxR1 substrate turnover, NADPH consumption readout; Potency, µM (titrated, usually from 114 µM); Thioredoxin reductase 1, cytoplasmic (Rattus norvegicus), O89049; note: nearly all actives have a fitted effect of over 50% in size
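Rat TrxR1, dispensed at 90 nM, was prereduced with 400 uM NADPH (final) for 5 min at ~22 deg C, then incubated with compound 15 min before 400 uM selenite. A first-read NADPH fluorescence drop versus no-compound background flagged substrates.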
LDHA block: qHTS assay for inhibitors of human lactate dehydrogenase; AID 1347041, 2019; hit rate 0.15% among 480,000; L-lactate dehydrogenase A chain (Homo sapiens), P00338; activity change, % (values are at about 110 or 230 µM); purified LDHA, NADH/diaphorase-resazurin fluorescence; active compounds read low; in the data active = activity change below about -30%; inconclusive = mostly about -25% to -30%
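Enzyme activity of human lactate dehydrogenase 5 (2 nM; 0.06 mM NADH, 0.2 mM pyruvate, 5 min, RT) is measured via a resazurin/diaphorase fluorescence readout of residual NADH.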
TrxR1 inh: qHTS Assay for Inhibitors of Mammalian Selenoprotein Thioredoxin Reductase 1 (TrxR1): qHTS | Thioredoxin reductase 1, cytoplasmic (Rattus norvegicus), O89049 | recombinant rTrxR1, NADPH fluorescence consumption, selenite substrate | Potency, µM (highest dose often 114 µM), usual class: inhibitors | hit rate 1% among 390,000; note: nearly all actives have a fitted effect of over 65% in size
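Rat TrxR1 (90 nM in the dispensed reagent) was pre-reduced with 400 uM NADPH for 5 min at room temperature, then incubated with compound for 15 min. After 400 uM selenite was added, NADPH fluorescence (Ex 340/Em 450 nm) was followed for 8 min.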
GLS inhibitor: qHTS for Inhibitors of Glutaminase (GLS); GLS enzymatic activity, qHTS titration; hit rate 0.21% among 410,000; Potency, µM (highest dose often 45.5 µM), most hits filed as inhibitors
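Two-point fluorescence kinetic (t0, 30 min RT) for hKGA; glutamate detected via glutamate oxidase–HRP–Amplex Red. Substrate: 1 mM L-glutamine solution; buffer 45 mM KH2PO4, pH 8.2.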
Numbers stand for hits; n = inactive; u = inconclusive; x = no result shown; ! = not confirmed by another sample; [ ] = dose if it differs, or a comment. Unless noted, calls come from the whole dose curve; as a rule, active = well fitted curve in the direction sought with a large enough effect; inconclusive = small, poorly fitted or top-dose-only effect, or another doubt; inactive = no such curve, though single readings can be large; an effect the other way counts as inactive or inconclusive.

SMILES | PKM2 activator | IDH1 R132H inh | TrxR1 substrate | LDHA block | TrxR1 inh | GLS inhibitor
CC(=O)N1CCN(/[N+]([O-])=N/Oc2ccc([N+](=O)[O-])cc2[N+](=O)[O-])CC1 | x | x | n | n | 10µM | x
CC(=O)Oc1ccc2cc(-c3ccccc3)c(=O)oc2c1 | n | n | n | -31! | n | n
CN(C)c1ccc(C=c2c3cc([N+](=O)[O-])ccc3n3c2cc(-c2ccccc2)[n+]3C)cc1 | x | n | n | n | 39.8µM | n
CCc1cc(SC#N)cc(CC)c1NC(=O)CCl | n | u | n | n | 25µM | n
Cc1nc2scc(-c3ccccc3)c2c(=O)n1N=C1C=CC(=O)C=C1 | n | n | n | n | 3.16µM | 3.16µM
O=C1CC(=O)N(Cc2ccco2)C(=S)N1 | n | n | n | -36 | u | u
Cc1cc(=O)oc2cc(O)ccc12 | x | n | n | n | 50µM | n
CC1=C(C(=O)OC(C)C)C(c2ccc(Cl)cc2)n2c(s/c(=C\c3ccc(OCC(=O)O)cc3)c2=O)=N1 (stereo not given) | n | n | n | n | n | 11.2µM
CCc1cccc(NS(=O)(=O)c2ccc3c(c2)CCC(=O)N3)c1 | 2.82µM | n | n | n | n | n
Cc1cc(C(C)(C)C)oc1C(=O)O | n | n | n | n | n | n
O=C(CCN1CCC(c2ccccc2)C1)c1ccc2c(c1)OCCO2 (stereo not given) | n | n | n | n | 0.28µM | n
O=C(N/N=C/c1ccc(N2CCCCC2)o1)c1ccccc1[N+](=O)[O-] | u | n | n | n | 10µM | n
O=C1CN(C(=O)COC(=O)c2ccc(N3CCCCCC3)c([N+](=O)[O-])c2)c2ccccc2N1 | u | n | n | n | n | n
N#Cc1cccnc1NCCc1cccc2cccnc12 | x | x | x | n | x | x
O=C(CCN1CCCCC1)c1ccc2c(c1)OCCO2 | n | n | n | n | 0.32µM | n
N#Cc1nccnc1S(=O)(=O)c1cccs1 | u | n | n | n | 0.32µM | n
O=C(c1ccccc1-c1ncc(-c2ccccc2F)o1)N1CCCC1 | x | x | x | n | x | x
CN1CCc2cccc3c2[C@@H]1Cc1ccc(O)c(O)c1-3 | u | n | n | n | 14.1µM | u
COc1ccc(-c2cc3ccc(OC(C)C(=O)O)cc3oc2=O)cc1 (stereo not given) | n | n | n | n | 71µM | n
O=C(O)c1ccc(N2CCCCC2)cc1O | n | n | n | n | n | n
CC(C)(C)c1ccc(C2(C(=O)O)CC2)cc1 | x | x | x | n | x | x
CCc1c(C)sc(NC(=O)c2noc(C)c2[N+](=O)[O-])c1C#N | n | n | n | n | 12.6µM | n
O=C(CCNc1ccc(Cl)cc1)c1cccs1 | n | n | n | n | u | n
O=C1ON=C(c2cccc([N+](=O)[O-])c2)/C1=C/c1ccc(O)cc1 | n | n | n | n | 7.94µM | u
CCCCCC(=O)N1C[C@H](n2cc(C3CC3)nn2)[C@@H](O)C[C@@H]1c1ccc(C)cc1 | x | n | x | n | x | n
SMILES | PKM2 activator | IDH1 R132H inh | TrxR1 substrate | LDHA block | TrxR1 inh | GLS inhibitor
CC(C)CCSc1cc(NCCO)c([N+](=O)[O-])c2nonc12 | n | n | n | n | 3.5µM | n
O=C(c1ccc(NS(=O)(=O)c2cccc3cccnc23)cc1)N1CCOCC1 | x | n | n | n | n | n
O=C(O)c1cccc(NC(=O)c2cccc(S(=O)(=O)Nc3cccc(C(=O)O)c3)c2)c1 | x | n | n | n | n | n
COc1ccc(C2NN=C(c3c[nH]c4ccccc34)C2O)cc1 (stereo not given) | x | n | n | n | n[2.29 µM] | n
O=C(Nc1cccc(-c2nc3ccccc3o2)c1)c1ccc(Br)o1 | x | x | x | n | x | x
CCCC1Cc2c(sc3nc(SCC)nc(N)c23)CO1 (stereo not given) | x | x | x | n | x | x
COc1ccc(NC(=O)CCS(=O)(=O)c2nc(-c3ccc4c(c3)OCO4)cc(C(F)(F)F)n2)cc1 | x | n | n | n | u | n
CC(NC(=O)c1nn(C)c(=O)c2ccccc12)c1ccc(-c2ccccc2)cc1 (stereo not given) | x | x | x | n | x | x
Cc1ccccc1C(=O)NC(Nc1ccccc1)C(Cl)(Cl)Cl (stereo not given) | x | x | x | n | x | x
CCOc1cccc(-c2cc(C(=O)O)c3cc(C)cc(C)c3n2)c1 | x | x | x | n | x | x
C=CCOc1cccc(NC(C)=O)c1 | x | x | x | n | x | x
Cc1ccc(NC(=O)c2cc(-c3ccc(C)o3)nc3ccccc23)cc1 | u | n | n | n | 11µM | n
O=C1O[C@H](CO)[C@@H](O)[C@H](O)[C@H]1O | x | n | n | n | n | n
Cc1cccc(NC(=O)CS(=O)(=O)c2c[nH]c3ccccc23)c1C | 25µM | n | n | n | n | n
O=C(NNC(=O)C1CCC(c2ccccc2)CC1)c1ccc(Br)cc1 (stereo not given) | x | x | x | n | x | x
COc1ccc(NC2CC(=O)N(c3cccc([N+](=O)[O-])c3)C2=O)cc1 (stereo not given) | n | n | n | n | n | u
CN(C)CCCN(C(=O)CCc1ccccc1)c1nc2c(F)cccc2s1 | n | n | n | n | n | n
CCCC1Nc2ccc(C(=O)O)cc2C2C=CCC12 (stereo not given) | n | n | n | n | 50.1µM | 10µM
CCOCCCNC1=C(Cl)C(=O)c2ccccc2C1=O | n | n | n | n | 7.08µM | n
Cc1cc(OCC(=O)Nn2cnnc2)c(C)cc1Br | n | n | n | n | 14µM | n
O=C(OCn1ncc(Br)c(Br)c1=O)c1ccc(F)cc1 | n | n | n | n | 1.78µM | n
Cc1nc2ccc(C(=O)OC(C)C(=O)NC(=O)NC3CCCC3)cc2nc1C (stereo not given) | x | x | x | n | x | x
O=c1ccsn1Cc1ccccc1 | 5.01µM | n | n | n | n | u
O=C1/C(=C/C=C/c2ccco2)SC(=S)N1NS(=O)(=O)c1ccccc1 | n | n | n | n | 44.7µM | 15.8µM
O=C1C(SCCO)=C(SCCO)C(=O)c2ccccc21 | x | n | 10µM | n | 16µM | u
CCCCCCCCCC[n+]1cccc(Br)c1 | x | x | n | n | n | x
O=C(CSc1nnc(NCc2ccc(F)cc2)s1)Nc1ccnn1C1CCCC1 | x | x | x | n | x | x
